# Sampled rows, rich in hits. Any-hit rate of the full collection: about 2.5%.
# Cruzain noTriton = cruzain (T. cruzi) inhibition without detergent; 200,000 compounds, 2.3% hits; Potency, µM, for inactives: max response, negative = inhibition, most hits filed as inhibitors; AID 1476; purified cruzain, Z-FR-AMC fluorescence, no detergent; P25779;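 further: plate controls were enzyme without inhibitor for no effect and buffer without enzyme for full effect; nearly all actives have a fitted effect of over 40% in size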
# Target sequence (P25779 123-467 limits assumed): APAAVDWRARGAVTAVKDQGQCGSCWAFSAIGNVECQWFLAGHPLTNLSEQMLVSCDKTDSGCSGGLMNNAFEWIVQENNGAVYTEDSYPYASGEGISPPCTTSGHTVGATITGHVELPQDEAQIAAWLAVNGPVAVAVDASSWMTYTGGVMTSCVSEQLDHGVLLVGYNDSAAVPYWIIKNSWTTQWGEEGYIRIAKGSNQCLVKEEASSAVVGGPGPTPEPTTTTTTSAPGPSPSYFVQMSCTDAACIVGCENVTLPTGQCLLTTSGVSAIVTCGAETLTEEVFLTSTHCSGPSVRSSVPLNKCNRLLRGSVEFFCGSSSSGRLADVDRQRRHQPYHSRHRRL
#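 Purified cruzain at 1.5 nM, pre-incubated 15 min with compound at room temperature in 100 mM sodium acetate pH 5.5, 5 mM DTT, 0.00005% Triton X-100. Reaction started with 2 uM Z-FR-AMC; AMC fluorescence increase over 60 s gives rate.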
# Cruzain inh Det = blocks cruzain activity in presence of Triton detergent. P25779. 200,000 compounds, 0.43% hits. purified cruzain, Z-FR-AMC fluorescence, 0.01% Triton. Potency, µM, inactives show max response, negative = inhibition, usual class: inhibitors. AID 1478;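 further: plate controls were neutral wells for no effect and buffer without enzyme for full effect; nearly all actives have a fitted effect of over 40% in size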
#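 Read-out: AMC fluorescence (360 nm excitation, 450 nm emission), four reads over 2 min, first-to-third difference used. Conditions: cruzain 1.5 nM, Z-FR-AMC 2 uM, pH 5.5 acetate, 5 mM DTT, 0.01% Triton X-100.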
# Starred values were filed as active, the others as inactive; ? = inconclusive; ! = repeats disagree. The call rests on the fitted dose curve; in most records, active means well fitted curve in the direction sought with a large enough effect; inconclusive means small, poorly fitted or top-dose-only effect, or another doubt; inactive means no such curve, though single readings can be large; an effect the other way counts as inactive or inconclusive. Potency means the concentration at half of the fitted maximal effect.
SMILES,Cruzain noTriton,Cruzain inh Det
O=C1c2cccc3c(N4CCOCC4)c([N+](=O)[O-])cc(c23)C(=O)N1c1cccc2ccccc12,13µM*,-9%
Cc1cc(C(=O)CN2C(=O)NC3(CCCc4ccccc43)C2=O)c(C)n1Cc1ccccc1 (configuration not stated),25µM*,-3%
CCOC(=O)c1c(C)[nH]c(C(=O)COC(=O)CCS(=O)(=O)c2ccc(C)cc2)c1C,1%,?
COc1ccc(S(=O)(=O)NCCc2csc(-c3ccc(F)cc3)n2)cc1,1%,-9%
CCOc1ccccc1NC(=O)N1CCc2cc(S(=O)(=O)N3CCC(C)CC3)ccc21,19%,-1%
Cc1occc1C(=O)N=Nc1c(O)[nH]c2ccc(Br)cc12,13µM*,-3%
CCc1cccc(NC(=O)C2CCCN(S(=O)(=O)c3cccs3)C2)c1 (configuration not stated),-7%,-9%
COc1cc(/C=N/NC(=S)Nc2cccc(C(=O)O)c2)cc(OC)c1OC,-5%,-12%
Cc1ccccc1NC(=O)CSc1nc(-c2cccs2)nc2cc(=O)[nH]n12,1%,1%
CC(C)C(C(=O)OCC(=O)c1cccc([N+](=O)[O-])c1)N1C(=O)[C@@H]2[C@H]3CC[C@H](C3)[C@@H]2C1=O (some centres not stated),?,16µM*
Cc1nc(-c2ccc(F)cc2)sc1CCNC(=O)c1ccccc1C(F)(F)F,9%,-7%
CCOC(=O)c1ccc(NC(=O)C2=C(C)Nc3nc(SCc4ccc(Cl)cc4)nn3C2c2ccc(C)cc2)cc1 (configuration not stated),-2%,-1%
COc1cc2ccccc2cc1C(=O)Nc1ccccc1N1CCN(S(C)(=O)=O)CC1,25µM*,-6%
CCOC(=O)C1CCN(C(=O)Cn2ncc3c4ccccc4n(Cc4ccccc4)c3c2=O)CC1,?,-10%
Nc1ccc(-c2nc3ccccc3[nH]2)cc1,-30%,-3%
COc1ccc(-n2nc3ccc(NC(=O)c4c(OC)cccc4OC)cc3n2)cc1,-6%,5%
O=[N+]([O-])c1ccccc1-c1ccc(/C=N/n2cnnc2)o1,-15%,-3%
O=C1OCCN1C(=O)[C@H]1[C@H](c2ccc([N+](=O)[O-])cc2)C(c2ccc(F)cc2)=NN1c1ccc(Br)cc1,8.9µM*,2%
N#Cc1ccc(NC(=O)c2cc(-c3cccc(Cl)c3)on2)cc1,-1%,0%
COc1cc(C2c3c(-c4c(C)cc(C)cc4O)n[nH]c3C(=O)N2Cc2ccco2)cc(OC)c1OC (configuration not stated),17%,-2%
Cc1occc1C(=O)N/N=C/C1=C(N2CCOCC2)C(=C\c2ccc(Cl)cc2Cl)/CC1,25µM*,-5%
CCc1cc2c(-c3ccccc3)cc(=O)oc2cc1OC(=O)c1cccs1,-2%,3%
Cc1ccc(N2CCN(S(=O)(=O)c3ccc(F)c(C(=O)Nc4ccc(Cl)cc4Cl)c3)CC2C)cc1 (configuration not stated),-9%,1%
CN1C(=O)C(=Cc2ccccc2Oc2ccc(Cl)c(F)c2)C(=O)N(C)C1=O,7%,-1%
COc1ccc(CC(=O)NC2CC(=O)N(c3cccc(F)c3)C2)cc1 (configuration not stated),4%,0%
SMILES,Cruzain noTriton,Cruzain inh Det
Cc1cccc(CCNC(=O)CCc2c(C)nc3c(c(C)nn3-c3ccccc3)c2C)c1,1%,-2%
COc1ccccc1N1CCN(C(=O)c2c3c(nc4ccccc24)C(=O)N(C2CCCCC2)C3)CC1,-1%,-2%
O=C(C1CCN(S(=O)(=O)c2cccc3nonc23)CC1)N1CCN(c2ccc(F)cc2)CC1,?,-6%
COc1ccc(CNC(=O)c2cnc(N3CCCC3)nc2C)c(OC)c1,2%,-2%
CC(=O)c1ccc(S(=O)(=O)N2CCn3cccc3C2c2ccc(C)cc2)cc1 (configuration not stated),-20%,-5%
CCCCN1CC(c2nc3ccccc3n2CCCCOc2cc(C)ccc2C)CC1=O (configuration not stated),-9%,3%
COc1ccc(NC(=O)CSc2ccc(-c3cccs3)nn2)cc1,-8%,-3%
Cc1cccc(C(=O)NNC(=O)c2cc3cc4ccccc4nc3s2)c1,20µM*,4%
Cc1ccc(NC(=O)/C=C/c2ccc([N+](=O)[O-])s2)cc1,32µM*,1%
COc1cccc(CSc2nc(-c3ccccc3F)nc3c2Cc2c(CO)cnc(C)c2O3)c1,6%,-1%
C[C@@H](C(=O)Nc1ccc2ccccc2c1)[C@@H]1C[C@@]1(C)[C@@H](NS(=O)(=O)c1ccc2ccccc2c1)c1ccccc1,7.9µM*,4%
CCCn1c2ccc(C)cc2c2nnc(SCCN3CCCCC3)nc21,?,14µM*
O=S(=O)(Nc1nc2ccccc2nc1N1CCc2ccccc2C1)c1ccc(Cl)cc1,-76%,-5%
CCCCC(=O)Nc1ccc(NC(=O)c2ccc([N+](=O)[O-])cc2)cc1OC,-3%,-1%
Cc1ccc(CCNC(=O)c2nn(C)c3c2CSc2ccccc2-3)cc1,-9%,-4%
Cc1cc(NC(=O)c2ccc3c(c2)C(=O)N(C2CCCCC2)C3=O)no1,6.3µM*,6%
COc1ccc(/C=C(\C#N)C(=O)Nc2cc(S(=O)(=O)N3CCOCC3)ccc2N2CCCC2)cc1,?,-17%

# From PubChem BioAssay
